RGS16-Gao HTS = modulators of RGS16 binding to Galphao, primary screen, biochemical, human proteins, multiplexed bead flow cytometry. Regulator of G-protein signaling 16 (Homo sapiens) + Guanine nucleotide-binding protein …. 220,000 tested, 0.38% active. bead-based flow cytometry RGS16-Galphao binding, fluorescence; actives lie on both sides. binding response (% of control), % at 10 µM;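 further: Galphao activated by GDP with aluminum fluoride before binding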
Target sequence (O15492 whole entry, looked up): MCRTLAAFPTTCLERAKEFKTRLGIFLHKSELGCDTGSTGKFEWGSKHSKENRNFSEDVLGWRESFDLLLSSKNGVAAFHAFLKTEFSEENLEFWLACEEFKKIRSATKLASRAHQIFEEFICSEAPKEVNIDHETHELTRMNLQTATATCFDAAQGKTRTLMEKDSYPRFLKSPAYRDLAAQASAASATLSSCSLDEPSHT
Target sequence (P09471 whole entry, looked up): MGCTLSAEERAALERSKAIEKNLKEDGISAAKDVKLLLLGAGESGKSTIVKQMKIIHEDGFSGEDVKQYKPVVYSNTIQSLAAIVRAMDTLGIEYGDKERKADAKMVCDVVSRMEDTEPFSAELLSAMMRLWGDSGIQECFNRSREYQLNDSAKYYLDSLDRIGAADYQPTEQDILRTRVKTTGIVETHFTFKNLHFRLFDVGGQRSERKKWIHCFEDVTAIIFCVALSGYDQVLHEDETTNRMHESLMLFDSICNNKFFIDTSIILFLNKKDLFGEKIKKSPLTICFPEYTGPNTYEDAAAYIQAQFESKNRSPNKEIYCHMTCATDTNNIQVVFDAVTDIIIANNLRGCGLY
GSH fluor = compound fluorescence on glutathione beads, profiling panel, artefact control, biophysical, 488/530 nm, flow cytometry. GSH beads flow cytometry, compound fluorescence 488/530 nm; stronger effect = higher value. fluorescence (KMESF) at 10 µM. 190,000 tested, 0.25% active; in the data active means fluorescence above about 89;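 further: glutathione beads carrying GST-tagged Bcl family fusion proteins plus one bare bead set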
RGS8-Gao = RGS8-Galphao binding modulators, primary screen, biochemical, multiplexed bead flow cytometry | Guanine nucleotide-binding protein G(o) subunit alpha (Homo sapiens), P09471 | actives lie on both sides | response (percent of control binding), % at 10 µM | 220,000 tested, 0.34% active; in the data active means response below about 60% or above about 140%; inactive means in between;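 further: Galphao activated as the GDP aluminium fluoride complex binding bead-coupled RGS8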
Target sequence (P09471 whole entry, looked up): as above
RGS7-Gao = RGS7-Galphao binding modulators, primary screen, biochemical, multiplexed bead flow cytometry; Guanine nucleotide-binding protein G(o) subunit alpha (Homo sapiens), P09471; actives lie on both sides; binding response (% of control), % at 10 µM; 220,000 tested, 0.35% active; AID 1439, 2008; in the data active means binding response below about 49% or above about 150%; inconclusive means no clear call, values can overlap the other calls; inactive means in between;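 further: fluorescent Galphao held in activated GDP-AlF4 state binding bead-coupled RGS7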
RGS4-Gao reg = modulators of RGS4 binding to Galphao, primary screen, biochemical, multiplexed bead flow cytometry; Guanine nucleotide-binding protein G(o) subunit alpha (Homo sapiens), P09471; actives lie on both sides; binding response (% of control), % at 10 µM; 220,000 tested, 0.33% active; in the data active means binding response below about 49% or above about 150%; inactive means in between;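 further: fluorescent Galphao activated with aluminum fluoride binding bead-coupled RGS4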
Avidin fluor = green autofluorescence of compounds with avidin beads – biophysical, 488/530 nm, flow cytometry, artefact control, profiling panel. compound fluorescence 488/530 nm; stronger effect = higher value. AID 1775, 2009. fluorescence (KMESF) at 10 µM. 220,000 tested, 0.38% active; in the data active means fluorescence above about 47
RGS4-Gao HTS = modulators of RGS–Galpha-o binding, primary screen, biochemical, multiplexed beads, flow cytometry, RGS4/7/8/16/19; RGS4–Galpha-o binding response, % at 10 µM; shares compounds with RGS16-Gao HTS; AID 1504, 2009; multiplexed bead flow cytometry; 1,600 tested, 99% active;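 further: fluorescently labeled Galpha-o bound to GDP with aluminium fluoride binding biotinylated RGS beads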
Avidin counter = disruption of biotin probe capture by avidin, counter-screen for RGS protein interaction modulators, biochemical, flow cytometry, bead-based | shares compounds with RGS16-Gao HTS | 1,700 tested, under 10 active | AID 1783, 2009 | streptavidin beads, fluorescein-biotin binding | inhibition, % at 10 µM;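 active means inhibition above 50%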;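 further: median green fluorescence of gated singlet beads compared with DMSO control wells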
RGS8-Gao confirm = RGS8-Galphao binding modulators, confirmation, biochemical, multiplexed bead flow cytometry, single concentration; 1,700 tested, 3% active; AID 1836, 2009; binding response (% of control), % at 10 µM; shares compounds with RGS16-Gao HTS; bead-based flow cytometry RGS8-Galphao binding, fluorescence; actives lie on both sides; in the data active means binding response below about 72% or above about 130%; inactive means in between;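 further: Galphao activated as GDP AlF4 complex before binding bead RGS8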
RGS7-Gao confirm = RGS7-Galphao binding modulators, confirmation, biochemical, multiplexed bead flow cytometry, single concentration; shares compounds with RGS16-Gao HTS; bead-based flow cytometry RGS7-Galphao binding; actives lie on both sides; response (percent of control binding), % at 10 µM; 1,700 tested, 7.8% active; AID 1837, 2009; in the data active means response below about 75% or above about 130%; inactive means in between;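 further: fluorescent Galphao activated with GDP and aluminum fluoride binding bead-coupled RGS7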
RGS16-Gao single = modulators of RGS16-Galphao protein binding, confirmation, biochemical, single concentration, multiplexed bead flow cytometry. shares compounds with RGS16-Gao HTS. response (% of control binding), % at 10 µM. AID 1838, 2009. bead-based flow cytometry; actives lie on both sides. 1,700 tested, 4% active; in the data active means response below about 74% or above about 130%; inactive means in between;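 further: Galphao activated as the GDP aluminium fluoride complex binding bead-coupled RGS16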
RGS4-Gao single = modulators of RGS4-Galphao protein binding, confirmation, biochemical, single concentration, multiplexed bead flow cytometry; shares compounds with RGS16-Gao HTS; 1,700 tested, 4% active; actives lie on both sides; binding response (% of control), % at 10 µM; in the data active means binding response below about 74% or above about 130%; inactive means in between
RGS19-Gao single = regulators of RGS19-Galphao binding, confirmation, biochemical, single point, multiplexed bead flow cytometry. shares compounds with RGS16-Gao HTS. bead-based flow cytometry RGS19-Galphao binding; actives lie on both sides. response (percent of control binding), % at 10 µM. 1,700 tested, 5% active. AID 1841, 2009; in the data active means response below about 50% or above about 160%; inactive means in between
Each line names hits and unclear results; the compound was inactive in the other large screens (follow-up assays come after a bar, where shown); [ ] = another dose, or the depositor's remark. Most compounds without a hit are left out; they make up all but 1.2% or so of the library. Unless noted, how the calls were made is not given here.

O=C(C1CCN(S(=O)(=O)c2ccc(F)cc2)CC1)N1CCOCC1	RGS7-Gao 167.6[activator], Avidin fluor 110 | RGS4-Gao HTS 115.1 | Avidin counter inactive | RGS8-Gao confirm inactive | RGS7-Gao confirm inactive | RGS16-Gao single inactive | RGS4-Gao single inactive | RGS19-Gao single inactive
O=C(Cc1noc2ccccc12)Nc1ccc2ccccc2c1	RGS16-Gao HTS 25 | RGS4-Gao HTS 91 | Avidin counter inactive | RGS8-Gao confirm inactive | RGS7-Gao confirm inactive | RGS16-Gao single inactive | RGS4-Gao single inactive | RGS19-Gao single inactive
CCn1c(=O)c([N+](=O)[O-])c(NCC2CCCO2)c2ccccc21 (configuration not stated)	RGS7-Gao inconclusive (no result: GSH fluor)
C=CCn1c(SCC(=O)c2[nH]c(C)c(C(=O)OCC)c2C)nc2scc(-c3ccc(OC)c(OC)c3)c2c1=O	RGS16-Gao HTS 191[activator], RGS4-Gao reg 168[activator] | Avidin counter inactive | RGS8-Gao confirm inactive | RGS7-Gao confirm inactive | RGS16-Gao single inactive | RGS4-Gao single inactive | RGS19-Gao single inactive
CCCCCC(=O)NC(=S)Nc1cccc(C(C)=O)c1	none
O=C(Nc1ccccn1)NC1CCCCC1	RGS4-Gao reg 199[activator] (no result: RGS16-Gao HTS, RGS8-Gao, RGS7-Gao, Avidin fluor) | Avidin counter inactive | RGS8-Gao confirm inactive | RGS7-Gao confirm inactive | RGS16-Gao single inactive | RGS4-Gao single inactive | RGS19-Gao single inactive
CN1CCN(CCC(=O)Nc2ccc(Br)cc2)CC1	none
O=S(=O)(Cc1ccc(Cl)cc1)N1CCN(Cc2ccc3c(c2)OCO3)CC1	RGS7-Gao inconclusive (no result: GSH fluor)
CCCCS(=O)(=O)C1CCS(=O)(=O)C1 (configuration not stated)	none
CC1CCCC(NC(=O)COC(=O)Cc2cn3ccsc3n2)C1C (configuration not stated)	RGS16-Gao HTS -64, RGS8-Gao 3.7, RGS7-Gao -19, RGS4-Gao reg -58 (no result: Avidin fluor) | Avidin counter inactive | RGS8-Gao confirm inactive | RGS7-Gao confirm inactive | RGS16-Gao single inactive | RGS4-Gao single inactive | RGS19-Gao single inactive
Cc1cc(/C=C2\Sc3ccccc3N2C)cc(C)[n+]1CC1CCCO1 (configuration not stated)	RGS7-Gao inconclusive
O=C1NC(=O)/C(=C/c2cccc(O)c2)N1	none (no result: RGS16-Gao HTS, GSH fluor, RGS8-Gao, RGS7-Gao, RGS4-Gao reg, Avidin fluor) | Avidin counter inactive | RGS8-Gao confirm inactive | RGS7-Gao confirm inactive | RGS16-Gao single inactive | RGS4-Gao single inactive | RGS19-Gao single inactive
O=C(O)CCC(=O)Nc1ccccc1C(=O)N1CCN(c2ccc(Cl)cc2)CC1	none
Cc1ccc(C(=O)Nc2ccccc2NC(=O)c2ccc(C)o2)o1	GSH fluor 240, RGS8-Gao 60 | RGS4-Gao HTS 55 | Avidin counter inactive | RGS8-Gao confirm inactive | RGS7-Gao confirm inactive | RGS16-Gao single inactive | RGS4-Gao single inactive | RGS19-Gao single inactive
Cc1c(NC(=S)NC(=O)C(C)(C)C)c(=O)n(-c2ccccc2)n1C	none
CC(NCC(=O)Nc1cc(S(=O)(=O)N2CCCCCC2)ccc1Cl)c1ccccc1 (configuration not stated)	RGS7-Gao inconclusive
Cn1c(SCC(=O)N/N=C/C=C\c2ccccc2[N+](=O)[O-])nc2ccccc21	RGS16-Gao HTS 23 | RGS4-Gao HTS 89 | Avidin counter inactive | RGS8-Gao confirm inactive | RGS7-Gao confirm inactive | RGS16-Gao single inactive | RGS4-Gao single inactive | RGS19-Gao single inactive
Cc1nnc(N(Cc2ccco2)C(=O)c2cccc(C#N)c2)s1	none
O=C(NC1CCCCCCC1)C1CCN(S(=O)(=O)N2CCCC2)CC1	RGS8-Gao 58.5 | RGS4-Gao HTS 57.9 | Avidin counter inactive | RGS8-Gao confirm inactive | RGS7-Gao confirm inactive | RGS16-Gao single inactive | RGS4-Gao single inactive | RGS19-Gao single inactive
COc1ccc(C(=O)c2c[nH]c(C(=O)NCc3ccco3)c2)cc1	RGS16-Gao HTS 1.2, RGS8-Gao 18, RGS7-Gao 20, RGS4-Gao reg 29 | Avidin counter inactive | RGS8-Gao confirm inactive | RGS7-Gao confirm inactive | RGS16-Gao single inactive | RGS4-Gao single inactive | RGS19-Gao single inactive
CC(Oc1ccc(Cl)cc1)c1ccnc(N)n1 (configuration not stated)	none
O=C(Nc1ccccc1)N1CCCN(c2ccc(C(F)(F)F)cc2[N+](=O)[O-])CC1	RGS16-Gao HTS 21, RGS8-Gao 41, RGS7-Gao inconclusive, RGS4-Gao reg 23 (no result: GSH fluor) | Avidin counter inactive | RGS8-Gao confirm inactive | RGS7-Gao confirm inactive | RGS16-Gao single inactive | RGS4-Gao single inactive | RGS19-Gao single inactive
O=[N+]([O-])c1cccc(/C=N/Nc2nc(NCc3ccccc3)nc(N3CCOCC3)n2)c1O	none
CCOc1cc(/C=N/N2CCOCC2)ccc1OCc1ccc(C(=O)OC)o1	none
Cc1noc(C)c1C(=O)N1CCN(CCc2ccccc2)CC1	none
NS(=O)(=O)c1ccc(NC(=S)NCc2ccc(Cl)cc2)cc1	none
CC1CCN(S(=O)(=O)c2cccc(C(=O)Oc3ccc([N+](=O)[O-])cc3)c2)CC1	RGS16-Gao HTS 24 | RGS4-Gao HTS 97 | Avidin counter inactive | RGS8-Gao confirm inactive | RGS7-Gao confirm inactive | RGS16-Gao single inactive | RGS4-Gao single inactive | RGS19-Gao single inactive
CCCCn1c(/N=C/c2ccc3c(c2)OCO3)nc2ccccc21	none (no result: RGS16-Gao HTS, RGS8-Gao, RGS7-Gao, RGS4-Gao reg, Avidin fluor) | Avidin counter inactive | RGS8-Gao confirm inactive | RGS7-Gao confirm inactive | RGS16-Gao single inactive | RGS4-Gao single inactive | RGS19-Gao single inactive

From PubChem
